Compound activity deposited in PubChem by National Center for Advancing Translational Sciences (NCATS).
This is a sample that favours compounds with a hit; in the whole collection about 6.8% have one here.
KB-V1 MDR tox: qHTS assay for MDR1-selective chemotherapeutics: Primary screen using the drug-selected MDR subline cells KB-V1. KB-V1 MDR cells viability, CellTiter-Glo, 72 h. Potency, µM (doses to about 46.1 µM), usual class: cytotoxic. hit rate 3.4% among 400,000; note: % is set by controls: 0 for no effect and ±100 for the full control effect; nearly all actives have a fitted effect of over 60% in size
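Cytotoxicity toward P-gp-expressing KB-V1 cells was determined as loss of CellTiter-Glo luminescence after 72 h at 37 degrees C. Compounds were tested in quantitative HTS format across a concentration range, with curves fitted to normalized data.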
TSG101-PTAP inh: qHTS Assay for Iinhibitors of HIV-1 Budding by Blocking the Interaction of PTAP/TSG101 | Potency, µM (highest dose often 115 µM), without a hit: at the top dose activity change, negative = inhibition, hits mostly inhibitors | Fluorescence polarization, FITC-PTAP peptide / Tsg101 binding | 340,000 tested, under 10 active; active = well fitted inhibition curve with a large enough effect in the main read-out, with a control signal flat, not every such curve was filed as active; inconclusive = small, poorly fitted or top-dose-only effect, or effect the other way, or a change in a side signal; inactive = no such curve, though single readings can be large or run the other way; note: % of control where 0% means no effect
Target sequence (Q99816 whole entry, looked up): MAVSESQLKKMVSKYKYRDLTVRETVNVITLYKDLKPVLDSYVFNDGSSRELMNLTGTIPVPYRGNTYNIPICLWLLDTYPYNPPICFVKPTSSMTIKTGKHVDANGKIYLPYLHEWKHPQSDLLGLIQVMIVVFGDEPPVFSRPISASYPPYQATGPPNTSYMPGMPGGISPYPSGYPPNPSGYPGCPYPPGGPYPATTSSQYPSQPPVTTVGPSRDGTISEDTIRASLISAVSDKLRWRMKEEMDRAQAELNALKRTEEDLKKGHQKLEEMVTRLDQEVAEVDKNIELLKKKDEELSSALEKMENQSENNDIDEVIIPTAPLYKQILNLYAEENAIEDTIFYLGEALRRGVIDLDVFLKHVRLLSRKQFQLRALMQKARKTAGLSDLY
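Steps: Tsg101 binding domain dispensed (10 uM final), compounds pinned in DMSO, FITC-labeled PTAP-motif peptide added (50 nM final); after 20 min binding at room temperature, polarization measured.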
KB-3-1 cytotox: qHTS assay for MDR1-selective chemotherapeutics: Primary screen using the parental adenocarcinoma cell KB-3-1. AID 1347075, 2019. KB-3-1 viability, CellTiter-Glo ATP luminescence, 72 h. hit rate 1.4% among 400,000. Potency, µM (top dose mostly 46.1 µM), actives largely listed as cytotoxic; note: % is set by controls: 0 for no effect and ±100 for the full control effect; nearly all actives have a fitted effect of over 60% in size
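Parental KB-3-1 adenocarcinoma cells in phenol-red-free DMEM with 10% FBS were pin-treated with compounds at several concentrations, incubated 72 h at 37 °C, and viability read by CellTiter-Glo luminescence; concentration-effect curves were fitted after normalization.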
MCF10A rerep: A quantitative high throughput screen for small molecules that induce DNA re-replication in MCF 10a normal breast cells; MCF 10A DNA re-replication, Hoechst nuclear intensity, 48 h; Potency, µM (doses to about 46.1 µM), inactives show top-dose activity, positive = re-replication, actives largely listed as activators; hit rate 2.9% among 350,000; note: % of control where 0% means no effect; nearly all actives have a fitted effect of over 50% in size
PINK1 modulator: A Quantitative High throughput Screen to Identify Chemical Modulators of PINK1 Expression; Potency, µM (titrated, usually from 76.6 µM), without a hit: top-dose activation (PINK1 increase), actives largely listed as activators; hit rate 0.2% among 410,000; PINK1 immunofluorescence, high-content cytometry, 24 h; active = well fitted activation curve with a large enough effect; inconclusive = small, poorly fitted or top-dose-only effect; cell line not stated here; note: % of control where 0% means no effect; nearly all actives have a fitted effect of over 65% in size
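Cells are seeded, rested 12 hours, then given compound at five concentrations or DMSO for 24 hours. After fixation, blocking and antibody staining, PINK1 amount and mitochondrial localization are scored; CCCP serves as control.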
SW480 rereplic: A quantitative high throughput screen for small molecules that induce DNA re-replication in SW480 colon adenocarcinoma cells; Potency, µM (titrated, usually from 46.1 µM), for the others: top-dose re-replication activation, actives largely listed as activators; SW480 DNA re-replication, Hoechst DNA content imaging, 48 h; hit rate 1.8% among 340,000; note: % of control where 0% means no effect; nearly all actives have a fitted effect of over 55% in size
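Per well, 250 cells were exposed to pinned compound for 48 hr. Nuclear DNA was visualised with Hoechst (40 min, 37 C) and total object intensity recorded by fluorescence scanning.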
Starred values were filed as active, the others as inactive; i = inactive; u = inconclusive; x = no result given; ! = not confirmed by another sample; [ ] = remark or other dose. Unless noted, calls come from the whole dose curve; as a rule, active = well fitted curve in the direction sought with a large enough effect; inconclusive = small, poorly fitted or top-dose-only effect, or another doubt; inactive = no such curve, though single readings can be large; an effect the other way counts as inactive or inconclusive. Potency is the fitted concentration of half-maximal effect.

SMILES	KB-V1 MDR tox	TSG101-PTAP inh	KB-3-1 cytotox	MCF10A rerep	PINK1 modulator	SW480 rereplic
O=C(Oc1cccc2cccnc12)c1cccc(N2C(=O)C3C4CCC(C4)C3C2=O)c1 (centres undefined)	i	-5%	i	20%	0%	u
CC(C)(COP(=O)(O)OP(=O)(O)OC[C@H]1O[C@@H](n2cnc3c(N)ncnc32)[C@H](O)[C@@H]1OP(=O)(O)O)C(O)C(=O)NCCC(=O)NCCS (some centres undefined)	x	x	x	2%	x	-4%
COCC(C)N=C1NN=C(c2cc(C)n(Cc3ccccc3Cl)c2C)CS1 (centres undefined)	i	1%	i	13%	35µM*	-2%
NS(=O)(=O)c1ccc(N/N=C2/CCCCC2C2CCCCC2)c([N+](=O)[O-])c1 (centres undefined)	i	1%	u	12µM*	-2%	u
O=C(Cc1ccccc1)Nc1ccc(NC(=O)c2cccs2)c(Cl)c1	21µM*	0%	i	-2%	7%	4%
CC1(C)C=Cc2cc(-c3coc4cc(O)cc(O)c4c3=O)cc(O)c2O1	u	-1%	i	15µM*	3%	-9%
CCN1CCN(c2cc(C)c3cc(NC(=O)c4ccc(OC)c(OC)c4)ccc3n2)CC1	4.1µM*!	-4%	3.7µM*!	4%	3%	u
Cc1ccc(Nc2nc(-c3ccncc3)nc3ccccc23)cc1	i	-3%	i	9.2µM*	7%	55%
CS(=O)(=O)c1ccc(S(=O)CC(=O)OCc2ccccc2)c([N+](=O)[O-])c1 (centres undefined)	i	-1%	i	4.1µM*	3%	-40%
COc1ccccc1CNC(=O)CSC1=NCCS1	i	0%	i	u	3%	u
C=CCn1c(O)c(N=NC(=S)Nc2ccccc2F)c2ccccc21	i	0%	u	-13%	6%	-53%
O=c1c(-c2ccccc2)nc2cnc(N3CCNCC3)nc2n1C1CC1	x	x	x	x	1%	x
N=c1c(C(=O)NC2CCCCC2)cc2c(=O)n3ccccc3nc2n1CC1CCCO1 (centres undefined)	i	-10%	i	u	0%	18µM*
CC(Sc1nnnn1C)C(=O)NC1CCCc2ccccc21 (centres undefined)	i	-4%	i	0%	0%	-9%
O=C(Nc1ccn(Cc2ccccc2)n1)c1cccc(Cn2cc([N+](=O)[O-])cn2)c1	i	-3%	u	8%	-1%	-19%
O=C(NCC1CCCO1)c1ccc(NC(=O)c2ccc(Br)cc2)cc1 (centres undefined)	u	-3%	i	-6%	6%	-6%
COc1ccc(NS(=O)(=O)c2cc(NC(=O)c3cnc(C)cn3)ccc2N2CCCC2)cc1	4.6µM*	-2%	i	17%	6%	79%
Fc1ccc(C2C3=C(Nc4ncnn42)c2ccccc2OC3c2ccncc2)cc1 (centres undefined)	i	-5%	i	23%	0%	16%
Cc1cccc(OCC(=O)Nc2ccc(Cl)c(-c3nc4ccccc4[nH]3)c2)c1	i	x	i	x	0%	x
CC(C)Cn1c(SCC(=O)N2CC(=O)Nc3ccccc32)nc2ccccc21	10µM*	0%	i	19%	2%	u
CCOC(=O)C1CCC(CN(Cc2c(Cl)cccc2Cl)S(=O)(=O)c2ccc(F)c(C)c2)CC1 (centres undefined)	x	x	x	x	0%	x
Cc1ccc(N(CC(=O)N2CCN(c3cc(C)ccc3C)CC2)S(=O)(=O)c2c(C)nn(C)c2C)cc1	u	x	u	x	23%	x
COC1=C(Nc2ccc(OC)cc2)C(=O)C(OC)=C(Nc2ccc(OC)cc2)C1=O	i	-2%	i	-2%	-1%	0%
CC1CCc2cc(F)ccc2N1C(=O)CSc1nnc(-c2cccs2)n1C (centres undefined)	7.3µM*	0%	i	9%	23%[38.3 µM]	-2%
O=C(NC1CCCC1)c1ccc(Cl)s1	i	-7%	i	1%	-1%	21%
SMILES	KB-V1 MDR tox	TSG101-PTAP inh	KB-3-1 cytotox	MCF10A rerep	PINK1 modulator	SW480 rereplic
Cc1c(C(=O)NCc2ccccc2Cl)sc2ncnc(NCC3CCCO3)c12 (centres undefined)	x	x	x	x	1%	x
Cc1ccc(C(=O)NCCc2cccc(Cl)c2)cc1[N+](=O)[O-]	16µM*	1%	i	18%	2%	1%
O=C(Cn1ncc2ccc(Cl)cc21)NCc1ccc(F)cc1	u	x	i	x	0%	x
COc1ccc2nc(NC(=O)c3ccc([N+](=O)[O-])o3)sc2c1	u	-3%	18µM*	4.6µM*	0%	7.3µM*
CC(NC(=O)c1cccc(Cn2cc([N+](=O)[O-])cn2)c1)c1ccc(C(C)(C)C)cc1 (centres undefined)	21µM*	-1%	i	u	8%[38.3 µM]	0%
N#C/C(=C(/O)COC(=O)c1ccc(O)cc1)c1nc2ccccc2[nH]1	i	1%	i	6%	2%	7%
COc1cc(=O)n2c(c1C(=O)NCc1ccco1)CCN(Cc1c(F)cccc1F)CC2	x	x	x	x	0%	x
CC1CC(C)CN(CCCNC(=O)c2csc3c2CCCC3)C1 (centres undefined)	16µM*	-3%	i	u	-2%	u
O=C(Cn1cc(COc2ccc(Br)cc2[N+](=O)[O-])nn1)c1ccc(O)cc1	i	-3%	i	14%	2%	9.2µM*
CSc1nc(Sc2ccccc2Cl)c2ccccc2n1	u	-4%	u	23µM*	3%	u
Cc1ccc(S(=O)(=O)N2CCCOC2CNC(=O)C(=O)NCCN2CCOCC2)cc1 (centres undefined)	i	5%	i	11%	0%	1%
CCOC(=O)c1cnc(SCC(=O)Nc2sc(C)c(C)c2C#N)nc1N	u	-6%	u	0%	10%	21µM*
COc1ccc(OC)c(C(=O)c2coc3ccc(OC(C)=O)cc23)c1	i	-3%	i	21µM*	4%	u
COc1ccccc1N1CCN(C(=O)c2sc3nc(-c4ccc(F)cc4)cn3c2C)CC1	i	0%	u	-2%	1%	-5%
Clc1ccc(CSc2ncccn2)cc1	i	-3%	i	7%	3%[38.3 µM]	12%
CC(C)=C1C(=O)NN(c2ccc(F)c(Cl)c2)C1=O	i	x	i	u	-5%[38.3 µM]	9%
CCOc1ccccc1NC(C)C(=O)Nc1cc(C(F)(F)F)ccc1N1CCOCC1 (centres undefined)	5.8µM*	-4%	u	11%	7%	-32%
CCC(C)NC(=O)CCSc1nc(-c2ccc3c(c2)OCO3)cc(C(F)(F)F)n1 (centres undefined)	i	x	i	x	1%	x
CCC(=O)N1CCN(c2ccc(Cl)cc2NC(=O)c2ccc3c(c2)OCCO3)CC1	5.2µM*	0%	i	7%	-2%	-3%
